Bioassay records (PubChem)
aSyn 5UTR act = Activators working through SNCA 5'UTR binding (MLPCN). alpha-synuclein 5'UTR reporter, activators screen. activity score, % (tested at 7.5 µM), hits read low. actives 7.1% (n = 300,000). AID 1814; in the data active = activity score below about -60%
* marks the source's active call; other numbers are inactive results. Only a sample is shown.

SMILES | aSyn 5UTR act
Cc1c(OCC(=O)OC(C)(C)C)ccc2c3c(c(=O)oc12)CCC3 | -62*
O=C(Nc1ccc(F)cc1)c1ccc2c(=O)n3c(nc2c1)CCCCC3 | -104*
CC(C)OC(=O)CNc1n[nH]c(=S)[nH]c1=O | -131*
CCc1ccc2oc(C(=O)Nc3nonc3CC)c(C)c2c1 | -135*
COCCn1c(C)cc(C(=O)Cn2nc(C(=O)O)c3ccccc3c2=O)c1C | -116*
CNc1nc(N/N=C/c2cc3c(cc2[N+](=O)[O-])OCO3)nc(Nc2ccccc2)n1 | 74
CC(C)(C)c1ccc(CN2C3=NCCCN3c3ccccc32)cc1 | -62*
Cc1ccc(/C=N/N=C/c2ccc(C)s2)s1 | -199*
CSc1cccc(CNC(=O)C2CCC(=O)N(Cc3cccc(C(F)(F)F)c3)C2)c1 (stereo not given) | -73*
Cc1cc(C)c(C(CC(=O)c2cccs2)C(C#N)C#N)c(C)c1 (stereo not given) | -189*
CC1CC(=O)NN=C1c1ccc(NCCO)c([N+](=O)[O-])c1 (stereo not given) | 76
N#C/C(=C\C=C\c1ccccc1)C(=O)NCc1cccnc1 | -70*
O=C(/C=C/c1cccs1)Nc1ccc(N2CCOCC2)c(S(=O)(=O)Nc2ccccc2Cl)c1 | -139*
COc1ccc(OC)c(C(=O)Nc2ccc3[nH]ccc3c2)c1 | -112*
Fc1ccc2nc(Nc3nc4c(F)cccc4s3)sc2c1 | -235*
COc1ccc(NC(=O)/C(Cl)=C(/Cl)S(=O)Cc2ccccc2)cn1 (stereo not given) | 121
O=C(Nc1ccc2c(c1)OCCO2)c1ccc(Cl)c(Cl)c1 | -131*
Clc1ccccc1OCc1nnc(-c2ccccc2Br)o1 | -173*
O=C(NCCc1ccc(F)cc1)c1coc(=O)c(Br)c1 | -64*
O=S(=O)(C/C(=C/CO)S(=O)(=O)c1ccccc1)c1ccccc1 | -71*
CCCC(=O)Nc1nnc(/C=C/c2ccccc2)s1 | -99*
O=C(NN=C1CCCCCC1)c1ccc(Br)o1 | -82*
NS(=O)(=O)c1ccc2nc(NC(=O)c3ccc(Br)o3)sc2c1 | -141*
CC(C)(C)c1cc(Cl)c(O)c(NC(=S)NC(=O)c2cccnc2)c1 | 80
N#CCCN1CCCc2cc(N=Nc3ccc(C(F)(F)F)cc3)ccc21 | -191*
SMILES | aSyn 5UTR act
Cn1c(/C=C/c2cccc([N+](=O)[O-])c2)c([N+](=O)[O-])c(=O)n(C)c1=O | -194*
N/C(=N\OC(=O)c1ccco1)c1cccc(Br)c1 | -249*
Cc1ccc(CNc2ccc3c(c2)ncn3C)cc1 | -170*
Cc1ccc(NC(=O)c2cc3nc(C)cc(C)n3n2)cc1 | -82*
CC(=O)Cn1nnc2sc(-c3ccccc3)cc2c1=O | -90*
O=C(NC1CCCCC1)Oc1cc2oc(=O)sc2cc1Br | 54
N/C(=N\OC(=O)C1CCCCC1)c1cccc(Br)c1 | -170*
COc1ccc(NC(=O)Nc2ccc3nccnc3c2)cc1 | -122*
O=C(N/N=C/c1ccc([N+](=O)[O-])s1)c1cccc(Br)c1 | 67
CC(C)CC(=O)Nc1nnc(-c2ccco2)s1 | -151*
O=C(N/N=C/c1cccnc1)c1ccc(NC(=O)C(c2ccccc2)c2ccccc2)cc1 | 111
COc1ccc2c(c1)OC/C(=C/c1cccs1)C2=O | -151*
Cc1ccc2cc(/C=N/Nc3nc4ccccc4[nH]3)c(Cl)nc2c1 | -111*
O=C(Nc1ccc2c(c1)OCCO2)c1cnc2n(c1=O)CCS2 | -75*
COc1cccc(N(C(=O)CCl)C(C(=O)NCCc2ccccc2)c2cccs2)c1 (stereo not given) | -112*
O=C(Nc1ccc(N2CCCC2)cc1)c1ccc2ccccc2c1 | -143*
C/C(=N\N=C(N)N)c1cc(Cl)ccc1Cl | 65
O=C(NC(=S)Nc1cccnc1)c1cc2ccccc2o1 | -66*
COCCOC(=O)c1[nH]c2c(c1C)C(=O)C(C(=O)OC)C(C)C2 (stereo not given) | -88*
O=C(Nc1ccc([N+](=O)[O-])cc1)Nc1ccon1 | 74
O=C(Nc1ccc2c(c1)OCCO2)c1cccc2nc3ccccc3nc12 | 60
Cc1ccc2ccc(C3C(=O)c4ccccc4C3=O)nc2c1 | -146*
O=C(Nc1ccccc1)c1ccc2snnc2c1 | -79*
CC(C)(C)C(=O)CSc1ncnc2c1cnn2-c1ccccc1 | -162*
COc1ccc(C2C=C(c3ccccc3)Nc3nnnn32)cc1 (stereo not given) | -168*
SMILES | aSyn 5UTR act
CC(C)(CO)NC(=O)c1ccc2nc(Cc3cccc(Cl)c3)oc2c1 | -102*
O=C(Nc1nnc(SCc2ccccc2)s1)C1=COCCO1 | -72*
O=C(C[n+]1cc(-c2ccc(F)cc2)n2c1CCC2)N1c2ccccc2Sc2ccccc21 | -181*
Cc1c(C(=O)Oc2cccc3ccccc23)cnn1-c1ccccc1 | -65*
O=C1c2ccccc2C(=O)C1c1ccccn1 | -105*
CCOC(=O)c1c(-c2ccccc2)cn2c(C)cc(C)nc12 | -150*
CCOC(=O)C1CCN(C(=O)COc2ccc(Cl)cc2)CC1 | -75*
CCOC(=O)c1sc(NC(=S)NC(=O)C2CC2)cc1C | -85*
COc1ccc(-c2csc(N(C)C(=O)c3ccco3)n2)cc1 | -182*
COc1ccc(NC2=C(Cl)C(=O)N(CCc3ccccc3)C2=O)cc1 | -68*
C/C(=N/NC(=O)c1ccco1)c1ccc(NC(=O)c2ccc(Br)o2)cc1 | -82*
Cc1ccnc(NC(=O)CCC2CCCCC2)c1 | -193*
COc1ccccc1NC(=O)Cn1nnc(C(=O)NCc2cccs2)c1N | 86
Cc1ccc(C(c2cc(Cl)c3cccnc3c2O)N2CCN(C)CC2)cc1 (stereo not given) | 66
C/C(Cc1ccccc1)=N\NC(=O)c1ccccn1 | -67*
Cc1ccc(NC(=O)NCc2cccn2C)cc1C | -124*
c1cnc2ccc(-c3ccc4ncccc4c3)cc2c1 | -84*
Cc1c(C(=O)Nc2cccc([N+](=O)[O-])c2)cnn1-c1ccccc1 | -137*
COC(=O)c1ccc(NC(=O)C2CC3CCC2C3)cc1 (stereo not given) | -194*
Fc1cccc(/C=N/N=C/c2cccc(F)c2)c1 | -62*
O=C1/C(=C/c2ccco2)CCc2ccccc21 | -140*
COc1cc2cc(-c3ccc(O)cc3O)nc(C)c2cc1OC | -116*
COc1ccc(-c2cc(C(=O)Nc3cc(Br)ccc3O)no2)cc1 | -107*
C/C(=N\NC(=O)C1=NNC(=O)C1C)c1cccs1 (stereo not given) | -81*
CCc1ccc(-c2cc3c(=O)n(CC(=O)NCc4ccccc4F)ncn3n2)cc1 | -70*
SMILES | aSyn 5UTR act
c1ccc(-c2noc(CCC3CCCC3)n2)cc1 | -121*
O=C(/C=C/c1ccc(N2CCCCC2)c([N+](=O)[O-])c1)c1ccc(O)cc1 | -464*
NS(=O)(=O)c1cccc(NC(=O)c2cc3ccccc3o2)c1 | -71*
CCn1cnc2cc(NC(=O)c3ccc(C)cc3)ccc21 | -106*
O=C(/C=C/c1ccccc1)c1ccccc1 | -105*
COc1cccc(/C=N/N2CCN(c3ccccc3OC)CC2)c1 | -93*
CCc1ccc(Nc2nnc(SCC(=O)Nc3sccc3C(N)=O)s2)cc1 | -86*
CC(NC(=O)CCc1nnc(Cc2cccc(C(F)(F)F)c2)o1)C1CC1 (stereo not given) | -77*
Cc1cc(C)nc(NC(=O)c2cc(-c3ccc(C)s3)nc3ccccc23)c1 | -62*
